40 compounds from ChEMBL document CHEMBL3988442, “University of Dundee, Small-Polar-MMV Screening Library” (2021) can be followed below.

Structures are written as SMILES. For some assays here: Entries with a potency or affinity are not part of this list.

The first experiment addresses T1, Ubiquitin-activating enzyme e1, putative (Leishmania donovani (strain BPK282A1)) (UniProt E9BSI1).
T1 sequence (whole entry): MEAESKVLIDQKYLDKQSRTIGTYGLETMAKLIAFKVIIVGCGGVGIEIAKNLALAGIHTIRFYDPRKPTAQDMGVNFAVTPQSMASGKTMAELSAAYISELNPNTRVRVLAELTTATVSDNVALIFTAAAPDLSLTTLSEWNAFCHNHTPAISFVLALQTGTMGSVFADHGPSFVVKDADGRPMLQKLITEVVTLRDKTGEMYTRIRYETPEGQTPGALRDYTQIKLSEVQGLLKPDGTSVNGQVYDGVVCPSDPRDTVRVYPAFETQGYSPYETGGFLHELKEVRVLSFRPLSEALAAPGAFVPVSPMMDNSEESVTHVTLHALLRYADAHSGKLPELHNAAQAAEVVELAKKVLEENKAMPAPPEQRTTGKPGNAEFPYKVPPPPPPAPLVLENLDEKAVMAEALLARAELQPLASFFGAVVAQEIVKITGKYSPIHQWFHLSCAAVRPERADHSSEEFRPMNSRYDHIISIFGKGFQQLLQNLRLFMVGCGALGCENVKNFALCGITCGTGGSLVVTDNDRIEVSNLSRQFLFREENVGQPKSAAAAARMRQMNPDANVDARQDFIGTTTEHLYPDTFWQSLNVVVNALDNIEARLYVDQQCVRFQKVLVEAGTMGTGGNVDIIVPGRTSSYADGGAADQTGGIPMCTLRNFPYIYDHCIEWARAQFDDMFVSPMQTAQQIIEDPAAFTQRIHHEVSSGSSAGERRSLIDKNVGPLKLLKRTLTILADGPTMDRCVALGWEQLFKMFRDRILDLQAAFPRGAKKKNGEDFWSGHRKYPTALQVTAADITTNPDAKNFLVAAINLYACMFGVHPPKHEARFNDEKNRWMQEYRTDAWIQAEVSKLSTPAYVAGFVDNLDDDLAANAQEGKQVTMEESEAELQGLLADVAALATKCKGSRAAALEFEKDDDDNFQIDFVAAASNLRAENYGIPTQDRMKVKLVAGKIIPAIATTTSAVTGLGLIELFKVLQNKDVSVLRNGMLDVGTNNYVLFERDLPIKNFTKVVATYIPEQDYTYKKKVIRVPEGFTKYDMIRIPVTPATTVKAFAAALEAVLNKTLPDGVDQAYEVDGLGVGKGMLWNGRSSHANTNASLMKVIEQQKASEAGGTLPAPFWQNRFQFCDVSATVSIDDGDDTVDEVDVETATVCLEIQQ
As to the kind of experiment: Leishmania donovani Ubiquitin Activating Enzyme (LdE1). As to conditions: 30 µM. Also noted: scale not given: direction of the effect not stated beside the values. It counts as functional.
Regarding `c1cnn(Cc2nnc(C3CCN(C4CCOCC4)CC3)n2C2CC2)c1`, the Percent Effect was 13.3%.
As to `CCOc1ccccc1C(CC(=O)Nc1ccc(C)cn1)NC(C)=O` (stereo not given), the Percent Effect is 10.5%.
With `Cc1nc(C)n(CC2CN(Cc3cccnc3)CCO2)n1` (stereo not given), the Percent Effect turned out to be 21.1%.
With `CCOc1ccc(C#N)cc1NCC(=O)Nc1cc(F)ccc1F`, the Percent Effect was -12.7%.
Consider `COCC1CN(C(=O)C2=CCCCC2)Cc2cnn(CC3CC3)c21` (stereo not given), for which the Percent Effect was found to be 13%.
As for `O=S1(=O)COCCN1Cc1cccc(Cl)c1`, the Percent Effect is 5.41%.
On the same count and under the same terms, for `COCCN(Cc1nc2c(cnn2C)c(=O)[nH]1)Cc1ccco1` the value was 16.2%; for `O=C(c1ccc(F)cc1)N1CCN2C[C@H](OCc3ccccn3)C[C@H]2C1`, 8.11%; for `CCO[C@@H]1CCN(C(=O)c2ccc[nH]2)[C@@H]1Cc1cnn(C)c1`, 0%.
Take `O=C1C[C@H]2[C@@H](CCN2C(=O)c2ccccc2)N1CCN1CCOCC1`: the Percent Effect is -2.74%.
The same measure, in the same setting: then `CC(NC(=O)NCCCn1cccn1)c1ccc2c(c1)NC(=O)CO2` (stereo not given), with 25.3%.
For `CCc1nc(C(=O)N2CCCC2)nn1-c1ccccc1Cl`, the Percent Effect stood at 10.5%.
For the compound `CN(CCOc1cccc(CNC(=O)C2CC2)c1)C1CCOCC1`, the Percent Effect is 0%.
Turning to `CC(C)C1CN(C(=O)c2ccc(N3CCCC3)nc2)CCS1` (stereo not given), the Percent Effect worked out at 2.6%.
Same read-out and setting: for `O=C(CCn1ccccc1=O)Nc1ccc(F)c(Cl)c1` the value was 8.11%; for `CCS(=O)(=O)c1ccccc1N1CCC(NC(=O)NC2CCCC2)CC1`, 10.8%.
As for `O=C(NS(=O)(=O)c1cc(Cl)sc1Cl)c1cccc2c1OCCO2`, the Percent Effect is -11%.
Same read-out and setting: for `CN(C)C(=O)CNC(=O)c1ccc(Cl)cc1F` the value was 21.1%; for `COc1cccc(N2CCN(CCC(=O)NC3CCCC3)CC2)c1`, 7.89%; for `c1csc(CN2Cc3nccn3CC(Cn3cncn3)C2)n1` (stereo not given), 2.74%.
As for `Cc1cc2nc(SCC(=O)N3CCCC3)n(-c3ccccc3)c(=O)c2[nH]1`, the Percent Effect was found to be 2.63%.
Regarding `Cc1ccc(CN2CCCC3(CCN(S(C)(=O)=O)C3)C2)o1` (stereo not given), the Percent Effect stood at 8%.
Consider `CC(NC(=O)NCC1(N2CCCCC2)CCCCC1)c1nncn1C` (stereo not given), for which the Percent Effect worked out at 18.4%.
Same read-out and setting: for `CCOc1ncccc1C(=O)N(C)Cc1ncc(C)c(OC)c1C` the value was 13%; for `Cc1cc(C[C@@H]2COC[C@H]2NCc2ccc(Br)s2)on1`, 1.35%.
The same measure, in the same setting: then `CC(C)N1CCC(Cc2cncc(-c3ccccc3C(=O)O)n2)CC1`, with 8%.
As for `Cc1ccc2oc(CNC(C)c3nnc4n3CCCC4)cc2c1` (stereo not given), the Percent Effect was -10.8%.
Still for that read-out and setting: for `CC(=O)N1CCN(C(=O)NCc2csc(Br)c2)CC1` the value was 2.7%.
In the case of `CCc1noc(C(C)N2CCN(Cc3nc(C)c(C)o3)CC2)n1` (stereo not given), the Percent Effect was found to be 0%.
For `CC(C)c1csc(C2CCCN(C(=O)c3ncccn3)C2)n1` (stereo not given), the Percent Effect is -2.7%.
On the same count and under the same terms, for `CC(C)(C)N1CC(C(=O)N2CCN(CCn3cccc3)CC2)CC1=O` (stereo not given) the value was 10.7%; for `CC(C)c1nc(C2CCCN2CCc2ccncc2)no1` (stereo not given), 0%.
As to `CC(=O)NCc1ccc(C(=O)N2CCCC2c2cnn(C)c2)o1` (stereo not given), the Percent Effect is -2.63%.
With `CC(C)NC(=O)c1n[nH]c(-n2cnnc2)n1`, the Percent Effect worked out at 9.33%.
On to `Cc1cc(C)n(CC2CN(Cc3nc(-c4ccoc4)no3)CCO2)n1` (stereo not given), for which the Percent Effect came to 16.2%.
As for `Cc1nn(C)c(N2CCOCC2)c1CNCc1ccc(Cl)s1`, the Percent Effect came to 10.4%.
Still for that read-out and setting: for `CC(=O)N1CCCN(c2nccc(-c3cn(C)nc3C)n2)CC1` the value was 5.33%; for `Cc1scc(C(=O)N2CCC3(CCCN(C)C3=O)C2)c1-c1ccccc1` (stereo not given), 0%; for `Cc1cccc2[nH]c(C3CCN(C(=O)c4ccnn4C)CC3)nc12`, 7.79%.
As to `Cc1cccc(CN2CCc3c(nc(N4CCCCC4C)[nH]c3=O)C2)n1` (stereo not given), the Percent Effect was 4.05%.

In the next experiment the target is AMP-activated protein kinase, AMPK (Homo sapiens) (UniProt P54646+O43741+P54619+Q9UGJ0+Q9Y478+Q13131+Q9UGI9). As to the kind of experiment: AMP-dependent Kinase enzyme assay. An in vitro enzyme assay that detects ADP turnover that is directly proportional to AMPK activity. This uses naive AMPK that is activated during the assay with MK-8722. It counts as functional. Set-up: scale not given: direction of the effect not stated beside the values. The note with it: 30 µM.
For the compound `c1cnn(Cc2nnc(C3CCN(C4CCOCC4)CC3)n2C2CC2)c1`, the Percent Effect is -7%.
In the case of `CCOc1ccccc1C(CC(=O)Nc1ccc(C)cn1)NC(C)=O` (stereo not given), the Percent Effect was 7.35%.
Consider `Cc1nc(C)n(CC2CN(Cc3cccnc3)CCO2)n1` (stereo not given), for which the Percent Effect is -7.06%.
As to `CCOc1ccc(C#N)cc1NCC(=O)Nc1cc(F)ccc1F`, the Percent Effect is -7.04%.
On the same count and under the same terms, then `COCC1CN(C(=O)C2=CCCCC2)Cc2cnn(CC3CC3)c21` (stereo not given), with 2.96%; and `O=S1(=O)COCCN1Cc1cccc(Cl)c1`, with -2.78%.
`COCCN(Cc1nc2c(cnn2C)c(=O)[nH]1)Cc1ccco1`: the Percent Effect is -7.78%.
With `O=C(c1ccc(F)cc1)N1CCN2C[C@H](OCc3ccccn3)C[C@H]2C1`, the Percent Effect stood at 5.44%.
On the same count and under the same terms, for `CCO[C@@H]1CCN(C(=O)c2ccc[nH]2)[C@@H]1Cc1cnn(C)c1` the value was 17.3%; for `O=C1C[C@H]2[C@@H](CCN2C(=O)c2ccccc2)N1CCN1CCOCC1`, 0.783%; for `CC(NC(=O)NCCCn1cccn1)c1ccc2c(c1)NC(=O)CO2` (stereo not given), -6.75%.
For `CCc1nc(C(=O)N2CCCC2)nn1-c1ccccc1Cl`, the Percent Effect was -8.39%.
For `CN(CCOc1cccc(CNC(=O)C2CC2)c1)C1CCOCC1`, the Percent Effect is 2.77%.
With `CC(C)C1CN(C(=O)c2ccc(N3CCCC3)nc2)CCS1` (stereo not given), the Percent Effect came out at 0.107%.
In the case of `O=C(CCn1ccccc1=O)Nc1ccc(F)c(Cl)c1`, the Percent Effect is -4.38%.
On to `CCS(=O)(=O)c1ccccc1N1CCC(NC(=O)NC2CCCC2)CC1`, for which the Percent Effect is 5.69%.
Regarding `O=C(NS(=O)(=O)c1cc(Cl)sc1Cl)c1cccc2c1OCCO2`, the Percent Effect came to 3.09%.
Still for that read-out and setting: for `CN(C)C(=O)CNC(=O)c1ccc(Cl)cc1F` the value was -0.479%; for `COc1cccc(N2CCN(CCC(=O)NC3CCCC3)CC2)c1`, 6.03%.
As to `c1csc(CN2Cc3nccn3CC(Cn3cncn3)C2)n1` (stereo not given), the Percent Effect came to 0.961%.
`Cc1cc2nc(SCC(=O)N3CCCC3)n(-c3ccccc3)c(=O)c2[nH]1`: the Percent Effect was found to be 7.28%.
`Cc1ccc(CN2CCCC3(CCN(S(C)(=O)=O)C3)C2)o1` (stereo not given): the Percent Effect came to 11.7%.
As to `CC(NC(=O)NCC1(N2CCCCC2)CCCCC1)c1nncn1C` (stereo not given), the Percent Effect is -2.65%.
Same read-out and setting: then `CCOc1ncccc1C(=O)N(C)Cc1ncc(C)c(OC)c1C`, with 5.97%.
Take `Cc1cc(C[C@@H]2COC[C@H]2NCc2ccc(Br)s2)on1`: the Percent Effect stood at 9.27%.
On to `CC(C)N1CCC(Cc2cncc(-c3ccccc3C(=O)O)n2)CC1`, for which the Percent Effect was found to be 9.75%.
On to `Cc1ccc2oc(CNC(C)c3nnc4n3CCCC4)cc2c1` (stereo not given), for which the Percent Effect is -8.92%.
As to `CC(=O)N1CCN(C(=O)NCc2csc(Br)c2)CC1`, the Percent Effect stood at 4.94%.
In the case of `CCc1noc(C(C)N2CCN(Cc3nc(C)c(C)o3)CC2)n1` (stereo not given), the Percent Effect was determined as 6.83%.
Consider `CC(C)c1csc(C2CCCN(C(=O)c3ncccn3)C2)n1` (stereo not given), for which the Percent Effect was 4.03%.
`CC(C)(C)N1CC(C(=O)N2CCN(CCn3cccc3)CC2)CC1=O` (stereo not given): the Percent Effect is -6.2%.
The same measure, in the same setting: for `CC(C)c1nc(C2CCCN2CCc2ccncc2)no1` (stereo not given) the value was 6.93%; for `CC(=O)NCc1ccc(C(=O)N2CCCC2c2cnn(C)c2)o1` (stereo not given), -0.621%.
For the compound `CC(C)NC(=O)c1n[nH]c(-n2cnnc2)n1`, the Percent Effect was -5.08%.
As to `Cc1cc(C)n(CC2CN(Cc3nc(-c4ccoc4)no3)CCO2)n1` (stereo not given), the Percent Effect is -10.1%.
`Cc1nn(C)c(N2CCOCC2)c1CNCc1ccc(Cl)s1`: the Percent Effect worked out at 2.59%.
In the case of `CC(=O)N1CCCN(c2nccc(-c3cn(C)nc3C)n2)CC1`, the Percent Effect was -0.173%.
On to `Cc1scc(C(=O)N2CCC3(CCCN(C)C3=O)C2)c1-c1ccccc1` (stereo not given), for which the Percent Effect came out at 1.8%.
Regarding `Cc1cccc2[nH]c(C3CCN(C(=O)c4ccnn4C)CC3)nc12`, the Percent Effect is 3.06%.
Take `Cc1cccc(CN2CCc3c(nc(N4CCCCC4C)[nH]c3=O)C2)n1` (stereo not given): the Percent Effect was found to be 13%.
